PubChem BioAssay (NCI)
About 83,000 compounds went through this panel and 20% of them were active in at least one assay; those are over-represented in the sample as a whole.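 Plates (96-well) were seeded with cells, treated with compound at one concentration, and incubated for 48 hours before percent growth was determined.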 Values without a mark were called inactive. Activity calls are given as the source filed them. Rule for the calls: active = growth percent below 10; inactive = the rest.

The compounds below were run on U251 CNS (assay: NCI-60 one-dose screen, 48 h (100 = growth as untreated, 0 = no growth, -100 = all killed)). Settings: 10 µM unless noted.

SMILES | growth
CCN1CCN(/C(=N\c2sc(-c3ccccc3)nc2-c2ccccc2)c2ccccc2)CC1 | 67.4%
CCCCN1C(=O)/C(=c2\sc3n(c2=O)C2C(NN=3)N(CC)C(=O)N2CC)c2cc(Cl)ccc21 (stereo not drawn) | 65.4%
O=C1C2=C(C(=O)c3c(O)cccc31)C(c1ccco1)c1sc(=O)[nH]c1S2 (stereo not drawn) | 11.5%
COc1cc(/C=C/C(=O)c2ccc(C(F)(F)F)cc2)ccc1Oc1nc(NCCO)nc(N2CCOCC2)n1 | 70.1%
OC1CCN(CCCOc2c3ccc(Cl)cc3nc3c2oc2ccc(Cl)cc23)CC1 | -93.5% (active)
Nc1c(C(=O)Nc2ccc(Cl)cc2)sc2nc(-c3cnccn3)cc(-c3cccs3)c12 | 17.9%
O=C(N/N=C/c1ccc([N+](=O)[O-])o1)c1[nH]c2ccc(Br)cc2c1-c1ccccc1 | 13.3%
Cc1ccc(-c2nc(C(Cl)Cl)nc3cc(-c4ccccc4)nn23)cc1 | -58.6% (active)
CCOC(=O)c1c(NC(=O)c2cccc(C(F)(F)F)c2)sc2cc(O)ccc12 | 98.9%
OC1CCN(CCCOc2c3ccccc3nc3c2oc2ccccc23)CC1 | 4.21% (active)
COc1ccc(C(=O)/C=C/c2ccc(OCc3ccc(Cl)cc3)c(OC)c2)cc1OC | 58.1%
CN(C)CCCNc1c2ccccc2nc2c1oc1ccc(Cl)cc12 | 33.4%
COc1ccc(NC2=CC(=O)C(C)=C(C)C2=O)cc1 | 92%
COc1ccc(-n2c(SCC(=O)Nc3ccc(-c4nc5ccccc5[nH]4)cc3)nc3ccccc3c2=O)cc1 | -83.4% (active)
C/C(=N\NC(N)=O)c1c(O)sc(=O)[nH]c1=O | 108%
OC1CCN(CCCOc2c3ccc(Cl)cc3nc3c2oc2ccccc23)CC1 | -43.3% (active)
NS(=O)(=O)c1ccc(Nc2nc(Nc3ccccc3)nc(-n3nc(-c4ccccc4)cc3-c3ccccc3)n2)cc1 | 33.3%
COc1cc(OC)c(C2C(Cl)C(=O)N2Nc2ncnc3ccccc23)cc1OC (stereo not drawn) | 91.7%
CN(C)CCCOc1c2ccc(Cl)cc2nc2c1oc1ccc(Cl)cc12 | -66% (active)
Cc1[nH]nc2ncc(C#Cc3cncc(C(=O)Nc4ccc(CN5CCN(C)CC5)c(C(F)(F)F)c4)c3)cc12 | 40.5%

SMILES | growth
CC1=C(C)C(=O)C(Nc2cccc(C(F)(F)F)c2)=C(Cl)C1=O | 79%
Cn1cc(-c2cc(N)n3nc(-c4cn(C)c5ccc(Br)cc45)cc3n2)c2cc(Br)ccc21 | -37.9% (active)
O=c1[nH]c2ccc(Cl)cc2cc1CSc1ccccc1Nc1nccc(-c2ccc(Cl)cc2)n1 | 79.7%
COc1ccc(-c2nc3ccc(-c4nnc(SCC(=O)Nc5ccc(C(=O)/C=C/c6ccccc6)cc5)o4)cc3[nH]2)cc1OC | 93.2%
N#Cc1nc(-c2ccccc2)oc1S(=O)(=O)N1CCN(CCc2ccccn2)CC1 | 88%
CN1CCN(Cc2ccc(NC(=O)c3cncc(C#Cc4cnc5[nH]ncc5c4)c3)cc2C(F)(F)F)CC1 | 31.3%
COc1cc(/C=C/C(=O)c2ccc(F)cc2)ccc1Oc1nc(NCCO)nc(N2CCOCC2)n1 | 44.1%
Clc1ccc2c(OCCCN3CCOCC3)c3oc4ccccc4c3nc2c1 | 36.2%
O=C(c1ccc(O)cc1)C1[C@H](c2ccc(Cl)cc2)[C@@H](c2ccccc2)NC12C(=O)Nc1ccc(Cl)cc12 (stereo partly drawn) | 29.6%
Nc1cc(-c2c[nH]c3ccccc23)nc2cc(-c3c[nH]c4ccccc34)nn12 | 29.7%
Oc1c(Cl)cc(Cl)c2ccc(CN3CCCCC3)nc12 | 30.6%
CN(C)CCCOc1c2ccc(Cl)cc2nc2c1oc1ccccc12 | 4.05% (active)
CS(=O)(=O)c1ccc(-c2nc3ccccn3c2/C=N/Nc2nc(-c3ccc(Br)cc3)cs2)cc1 | 107%
C=CCn1c(SCC(=O)c2ccc(Br)cc2)nnc1-c1c[nH]c2ccccc12 | 99.9%
COc1cc(/C=C/C(=O)c2ccccc2)ccc1Oc1nc(NCCO)nc(N2CCOCC2)n1 | 88.4%
COC1CCN(Cc2ccc3c(NNC(=O)c4cnccn4)nc4cc(F)ccc4n23)C1 (stereo not drawn) | 12.8%
CC(C)NC(=O)c1cc(-c2ccc(NC(=O)Nc3ccc(N4CCOCC4)c(C(F)(F)F)c3)cc2)nc2cccnc12 | 47%
O=C(N/N=C/c1ccco1)c1[nH]c2ccc(Br)cc2c1-c1ccccc1 | 31.7%
O=C(CSc1nccc(=O)[nH]1)Nc1ccc(-c2nc3ccccc3[nH]2)cc1 | 106%

These compounds were tested on PC-3 prostate in the same assay as above. Settings: 10 µM unless noted.

SMILES | growth
CCN1CCN(/C(=N\c2sc(-c3ccccc3)nc2-c2ccccc2)c2ccccc2)CC1 | 65.8%
CCCCN1C(=O)/C(=c2\sc3n(c2=O)C2C(NN=3)N(CC)C(=O)N2CC)c2cc(Cl)ccc21 (stereo not drawn) | 71.2%
O=C1C2=C(C(=O)c3c(O)cccc31)C(c1ccco1)c1sc(=O)[nH]c1S2 (stereo not drawn) | 8.77% (active)
COc1cc(/C=C/C(=O)c2ccc(C(F)(F)F)cc2)ccc1Oc1nc(NCCO)nc(N2CCOCC2)n1 | 87.2%
OC1CCN(CCCOc2c3ccc(Cl)cc3nc3c2oc2ccc(Cl)cc23)CC1 | 21%
Nc1c(C(=O)Nc2ccc(Cl)cc2)sc2nc(-c3cnccn3)cc(-c3cccs3)c12 | 54.3%
O=C(N/N=C/c1ccc([N+](=O)[O-])o1)c1[nH]c2ccc(Br)cc2c1-c1ccccc1 | 16.2%
Cc1ccc(-c2nc(C(Cl)Cl)nc3cc(-c4ccccc4)nn23)cc1 | 26.8%
CCOC(=O)c1c(NC(=O)c2cccc(C(F)(F)F)c2)sc2cc(O)ccc12 | 94.8%
OC1CCN(CCCOc2c3ccccc3nc3c2oc2ccccc23)CC1 | -1.48% (active)
COc1ccc(C(=O)/C=C/c2ccc(OCc3ccc(Cl)cc3)c(OC)c2)cc1OC | 59.4%
CN(C)CCCNc1c2ccccc2nc2c1oc1ccc(Cl)cc12 | 47.2%
COc1ccc(NC2=CC(=O)C(C)=C(C)C2=O)cc1 | 71.5%
COc1ccc(-n2c(SCC(=O)Nc3ccc(-c4nc5ccccc5[nH]4)cc3)nc3ccccc3c2=O)cc1 | 6.41% (active)
C/C(=N\NC(N)=O)c1c(O)sc(=O)[nH]c1=O | 97%
OC1CCN(CCCOc2c3ccc(Cl)cc3nc3c2oc2ccccc23)CC1 | -4.93% (active)
NS(=O)(=O)c1ccc(Nc2nc(Nc3ccccc3)nc(-n3nc(-c4ccccc4)cc3-c3ccccc3)n2)cc1 | 26.7%
COc1cc(OC)c(C2C(Cl)C(=O)N2Nc2ncnc3ccccc23)cc1OC (stereo not drawn) | 89.6%
CN(C)CCCOc1c2ccc(Cl)cc2nc2c1oc1ccc(Cl)cc12 | 23.2%
Cc1[nH]nc2ncc(C#Cc3cncc(C(=O)Nc4ccc(CN5CCN(C)CC5)c(C(F)(F)F)c4)c3)cc12 | 48.8%

SMILES | growth
CC1=C(C)C(=O)C(Nc2cccc(C(F)(F)F)c2)=C(Cl)C1=O | 64.4%
Cn1cc(-c2cc(N)n3nc(-c4cn(C)c5ccc(Br)cc45)cc3n2)c2cc(Br)ccc21 | 71.9%
O=c1[nH]c2ccc(Cl)cc2cc1CSc1ccccc1Nc1nccc(-c2ccc(Cl)cc2)n1 | 69%
COc1ccc(-c2nc3ccc(-c4nnc(SCC(=O)Nc5ccc(C(=O)/C=C/c6ccccc6)cc5)o4)cc3[nH]2)cc1OC | 101%
N#Cc1nc(-c2ccccc2)oc1S(=O)(=O)N1CCN(CCc2ccccn2)CC1 | 86%
CN1CCN(Cc2ccc(NC(=O)c3cncc(C#Cc4cnc5[nH]ncc5c4)c3)cc2C(F)(F)F)CC1 | 42.3%
COc1cc(/C=C/C(=O)c2ccc(F)cc2)ccc1Oc1nc(NCCO)nc(N2CCOCC2)n1 | 70.8%
Clc1ccc2c(OCCCN3CCOCC3)c3oc4ccccc4c3nc2c1 | 50.7%
O=C(c1ccc(O)cc1)C1[C@H](c2ccc(Cl)cc2)[C@@H](c2ccccc2)NC12C(=O)Nc1ccc(Cl)cc12 (stereo partly drawn) | 24.6%
Nc1cc(-c2c[nH]c3ccccc23)nc2cc(-c3c[nH]c4ccccc34)nn12 | 60.6%
Oc1c(Cl)cc(Cl)c2ccc(CN3CCCCC3)nc12 | 56.8%
CN(C)CCCOc1c2ccc(Cl)cc2nc2c1oc1ccccc12 | 5.27% (active)
CS(=O)(=O)c1ccc(-c2nc3ccccn3c2/C=N/Nc2nc(-c3ccc(Br)cc3)cs2)cc1 | 100%
C=CCn1c(SCC(=O)c2ccc(Br)cc2)nnc1-c1c[nH]c2ccccc12 | 78.3%
COc1cc(/C=C/C(=O)c2ccccc2)ccc1Oc1nc(NCCO)nc(N2CCOCC2)n1 | 84.9%
COC1CCN(Cc2ccc3c(NNC(=O)c4cnccn4)nc4cc(F)ccc4n23)C1 (stereo not drawn) | 40.9%
CC(C)NC(=O)c1cc(-c2ccc(NC(=O)Nc3ccc(N4CCOCC4)c(C(F)(F)F)c3)cc2)nc2cccnc12 | 44.5%
O=C(N/N=C/c1ccco1)c1[nH]c2ccc(Br)cc2c1-c1ccccc1 | 30.2%
O=C(CSc1nccc(=O)[nH]1)Nc1ccc(-c2nc3ccccc3[nH]2)cc1 | 92.6%
